# Hits are enriched below; roughly 2.4% of the tested compounds scored in any of these assays.
# HepG2 viability: qHTS for Inhibitors of TGF-b: Cytotox Counterscreen | 410,000 compounds, 0.76% hits | HepG2 CAGA-GFP viability, ATP luminescence, 18 h | AID 588856, 2011 | Potency, µM (highest dose often 46.1 µM), for the others: at the highest dose activity change, negative = cytotoxicity, most hits filed as cytotoxic
#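 CellTiter-Glo luminescence gave cytotoxicity after 18 hours at 37 degrees C. The cells were HepG2 CAGA-GFP in 1% FBS DMEM, stimulated with 500 pg/mL TGF-beta after compound addition. %Activity was normalised to no-cell wells (complete cell-killing) and DMSO (no toxicity), and curves were fitted and classified.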
# Apoferritin bind: qHTS Assay for Identification of Novel General Anesthetics. Ferritin light chain (Equus caballus), P02791. apoferritin/1-aminoanthracene competitive binding, fluorescence. Potency, µM (series often up to 77.5 µM), inactives show at the top dose activity change, negative = displacement, hits mostly inhibitors. 350,000 compounds, 0.074% hits; note: % is set by controls: 0 for no effect and ±100 for the full control effect; nearly all actives have a fitted effect of over 20% in size
# Target sequence (P02791 2-175 limits assumed): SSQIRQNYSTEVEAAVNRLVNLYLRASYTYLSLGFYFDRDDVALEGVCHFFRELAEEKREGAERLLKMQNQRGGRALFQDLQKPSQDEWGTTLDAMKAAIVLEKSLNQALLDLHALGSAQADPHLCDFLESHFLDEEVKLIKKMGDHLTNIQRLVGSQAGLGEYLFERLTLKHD
#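 Probe: 1-aminoanthracene (50% saturated, PBS). Protein: horse-spleen apoferritin, 10 uM. Incubation: 10 min, room temperature. Detection: 380 nm excitation, 535 nm emission. Analysis: normalized response, four-parameter Hill.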
# TGFb SMAD3 inh: qHTS for Inhibitors of TGF-b; HepG2 CAGA-GFP TGF-b/SMAD3 reporter, GFP fluorescence, 18 h; TGF-beta stimulated, 500 pg/mL final; Potency, µM (series often up to 46.1 µM), without a hit: at the highest dose activity, negative = inhibition, actives largely listed as inhibitors; 410,000 compounds, 1.2% hits; AID 588855, 2011; note: % is set by controls: 0 for no effect and ±100 for the full control effect; nearly all actives have a fitted effect of over 65% in size
#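 Cell-based qHTS in HEPG2 carrying a CAGA-GFP Smad reporter; compounds added before 500 pg/mL final TGF-beta, 18 h incubation at 37 degrees C, GFP fluorescence quantified per cell by imaging cytometry.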
# ATXN2 expr inh: Primary qHTS for Inhibitors of ATXN expression; HEK-293 ATXN2-luciferase reporter, luminescence, 24 h; Potency, µM (doses to about 57 µM), without a hit: at the highest dose activity change, negative = inhibition, most hits filed as inhibitors; 360,000 compounds, 0.72% hits; AID 1745845, 2022; note: % is set by controls: 0 for no effect and ±100 for the full control effect; nearly all actives have a fitted effect of over 55% in size
#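 qHTS (up to 57 uM final) was run with 24 h compound exposure of reporter cells at 37 °C. Each well was multiplexed: SteadyGlo luminescence measured ATXN2-luciferase expression after a fluorogenic Gly-Phe-AFC viability readout (25 uM final).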
# S2 tox: Viability Counterscreen for Primary qHTS for Inhibitors of ATXN expression; S2 cells (HEK-293 line with an ATXN2-luciferase reporter) viability, CellTiter-Fluor protease fluorescence, 24 h; Potency, µM (titrated, usually from 56.7 µM), hits mostly cytotoxic; 400,000 compounds, 0.49% hits; AID 651635, 2014; note: nearly all actives have a fitted effect of over 40% in size
# Active calls of the source: *; i = inactive; ? = inconclusive; . = no result given; ! = a repeat was not active; [ ] = dose if it differs, or a comment. Calls come from the whole dose curve; as a rule, active = well fitted curve in the direction sought with a large enough effect; inconclusive = small, poorly fitted or top-dose-only effect, or another doubt; inactive = no such curve, though single readings can be large; an effect the other way counts as inactive or inconclusive. Potency is the fitted concentration of half-maximal effect.
SMILES,HepG2 viability,Apoferritin bind,TGFb SMAD3 inh,ATXN2 expr inh,S2 tox
O=C(CNC(=O)c1ccncc1)N/N=C/c1cc(Br)ccc1O,-1%,-19%,?,?,?
COc1ccc(-c2nc3sc(CCNC(=O)Cc4ccc(F)cc4)c(C)n3n2)cc1,-4%,-2%,?,.,.
Cc1sc2ccccc2[n+]1C,-9%,.,-6%,.,.
O=C(CCc1ccccc1)NC(c1cccs1)c1cc(Cl)c2cccnc2c1O (stereo not given),-1%,-15%,?,13µM*,.
Cc1nn(-c2ccccc2)c(Cl)c1/C=C/C(=O)c1ccccc1,11µM*,?,?,27%,i
O=C(CN1CC(c2ccccc2)CC1=O)N/N=C/c1cc(Br)ccc1O (stereo not given),2%,-7%,-12%,14µM*,i
CC(C)n1c(=O)c2ccccc2n1Cc1cn(Cc2cccs2)nn1,26%,.,0%,-5%,i
N=c1n(CCO)c2ccccc2n1CCOc1ccc(Cl)cc1Cl,11µM*,-17%,?,20µM*,.
COc1ccc(C(=O)COC(=O)CCCC(=O)NC2CCCCC2)cc1,4%,-10%,5%,-3%,i
COc1ccc(Nc2nc(-c3ccc(C)cc3)nc3ccccc23)c(OC)c1,-31%,136%,?,.,.
Cc1cc(C)c(C)c(OCC(=O)N2CCCCCC2)c1,-7%,20µM*,3%,4%,i
CCc1ccc(NC(=O)C2CCN(S(=O)(=O)c3ccc4c(c3)CC(C)N4C(C)=O)CC2)cc1 (stereo not given),-17%,-9%,?,13µM*,?
O=C(NCc1ccc2c(c1)OCO2)c1nc(S(=O)(=O)Cc2ccccc2F)ncc1Cl,16µM*,-2%,11µM*,.,.
Cn1cc(CN2CCCC(C(=O)Nc3ccc(-c4cccc(F)c4)cc3)C2)cn1 (stereo not given),-99%,?,?,.,32µM*
O=C(NCC1(N2CCOCC2)CCCC1)c1cnn(-c2ncc3c(n2)-c2ccccc2CC3)c1C1CC1,.,.,.,.,i
COc1ccc(NC2=Nc3ccccc3N3C2=Nc2c(c(C)nn2-c2ccc(C)cc2)C3c2cccnc2)cc1 (stereo not given),7%,1%,12%,-11%,i
CC(C)C[C@H](NC(=O)c1[nH]cnc1C(=O)N[C@@H](C)C(=O)OC(C)(C)C)C(=O)OC(C)(C)C,11µM*,-12%,?,-70%,.
COc1ccc(OC)c(C2OCCC=CC2C)c1 (stereo not given),.,-2%[15.3 µM],.,.,.
Cc1cc(Cl)ccc1C(O)c1ncc(-c2cccc3ccccc23)[nH]1 (stereo not given),-37%,.,13µM*,-20%,i
Cc1ccc(S(=O)(=O)N2CCN(CN3C(=O)CC4(CCCC4)C3=O)CC2)cc1,0%,.,4%,12%,i
Nc1c(N2CCOCC2)cc(Cl)c2nonc12,9%,-23%,0%,14%,i
COc1cc(/C=C(\C#N)C(=O)NC2CCCCC2C)ccc1OS(=O)(=O)c1ccc(C)cc1 (stereo not given),-83%,-14%,20µM*,-12%,i
Cc1ccc(-c2nc(C(=O)NCc3ccc(Cl)cc3)c3n2CCCCC3)cc1,-8%,46%,?,?,?
Cc1c(C(=O)N(CCO)C(C)C)cnn1-c1ncc2c(n1)-c1ccccc1CCC2,.,.,.,.,i
CCOc1cc(/C=C2\SC(=N)N(c3nccs3)C2=O)ccc1OCCN1CCOCC1,-24%,?,0%,22µM*,?
SMILES,HepG2 viability,Apoferritin bind,TGFb SMAD3 inh,ATXN2 expr inh,S2 tox
O=C(NCc1nc(-c2ccc(C(F)(F)F)cc2)no1)Nc1ccc(OC(F)(F)F)cc1,-90%,-22%,11µM*,?,?
O=C(NCC1Cc2cc(F)cc(-c3cccnc3)c2O1)c1cnn(-c2ccccc2)c1 (stereo not given),.,.,.,.,i
OC(Cc1ccc2ccccc2n1)c1ccccc1 (stereo not given),-9%,.,2%,.,.
Cc1cc(Nc2ccccc2)n(-c2ccccc2)n1,0%,-3%,-12%,-20%,i
COc1cc(CNCCc2c[nH]c3ccccc23)ccc1OCc1ccccc1F,13µM*,?,?,?,?
CCn1c(SC(C)C(=O)Nc2ccc3c(c2)OCCO3)nnc1C1CC1 (stereo not given),-15%,.,-6%,2%,i
CCOc1cc(CNCCO)cc(Br)c1OCc1ccc(Cl)cc1Cl,16µM*,?,?,20µM*,.
Cc1ccc(CNc2nc(CN3CCN(C=O)CC3)nc3ccccc23)o1,.,.,.,.,i
C=C1C(=O)[C@]23C[C@H]1CCC2[C@]1(C)C(=O)CC[C@@](C)(C(=O)O)C1C[C@@H]3O (stereo not given in full),-87%,.,?,8.9µM*,13µM*
CCCCN(CC)CCCNC(=O)C1CCCN(c2ncnc3c2nc2n3CCCCC2)C1 (stereo not given),-40%,4%,-4%,-5%,i
COc1ccc(OCc2cccc(C(=O)Nn3cc([N+](=O)[O-])cn3)c2)cc1,-3%,54%,-19%,1µM*,i
CC(C)CC(N)c1csc(Nc2cc(Oc3ccccc3)ncn2)n1 (stereo not given),-58%,.,?,25µM*,.
CCC1Oc2ccc(C)cc2N(CC(=O)NC2CCCCC2)C1=O (stereo not given),12%,-4%,-1%,4%,i
C[C@@H]1CN([C@H](C)CO)S(=O)(=O)c2ccc(Br)cc2O[C@@H]1CN(C)Cc1ccc(-c2ccccc2)cc1,-57%,.,16µM*,?,?
Cc1c(C#N)c(NC(=O)CCl)n(Cc2cccs2)c1C,-81%,-12%,13µM*,?,.
Cc1sc2nc3c4ccccc4c(NCc4ccco4)nn3c(=O)c2c1C,-9%,-7%,2%,71%,i
CCOc1cccc(CNc2ccc(O)cc2)c1OCc1ccccc1Cl,16µM*!,?,13µM*,11µM*!,13µM*!
CCC(COC)Oc1cc(NCc2ccccc2)c2ncn(C(C)C)c2c1 (stereo not given),-113%,.,?,-3%,22µM*
O=C(CCCOc1ccccc1)N1CCCCC1,-3%,-21%,19%,11µM*,i

# High-throughput results: PubChem, National Center for Advancing Translational Sciences (NCATS)
